Where “and” joins values, the source holds several entries; their conditions need not be identical. Equal values may be shown once. Records with an inconclusive call do not appear. A structure can be active in one record and inactive in another. Calls of active or inactive are those of the source. Unless noted, the call rests on the fitted dose curve.
Experiments:
[1] = qHTS assay to identify small molecule antagonists of the sonic hedgehog signaling (Shh) pathway (AID 1259369); further: nearly all actives have a fitted effect of over 45% in size; further: potency means the concentration at half of the fitted maximal effect
Method in brief: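 Gli1 transcriptional reporter (firefly Luc) in NIH/3T3 background, conditioned-medium activated. 24hr exposure, luminescence endpoint.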

[2] = molecular target: Estrogen receptor beta (Homo sapiens) (UniProt Q92731); assay: qHTS assay to identify small molecule agonists of the estrogen receptor beta (ER-beta) signaling pathway (AID 1259377; active means well fitted activation curve with a large enough effect in the signal ratio in the repeat runs, not every such curve was filed as active; the % refers to the signal ratio; further: potency means the concentration at half of the fitted maximal effect)
Method in brief: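 Measured by fluorescence intensity from a B/G FRET beta-lactamase substrate (2 h, room temperature) in ER-beta-UAS-bla HEK293T cells treated with DMSO-dissolved compounds for 16 hr at 37C and 5% CO2.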

[3] = molecular target: Estrogen receptor beta (Homo sapiens) (UniProt Q92731); assay: qHTS assay to identify small molecule antagonists of the estrogen receptor beta (ER-beta) signaling pathway (AID 1259378; active means well fitted inhibition curve with a large enough effect in the signal ratio in the repeat runs, not every such curve was filed as active; the % refers to the signal ratio; further: potency means the concentration at half of the fitted maximal effect)
Method in brief: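 Antagonist mode: compounds added to beta-lactamase reporter HEK293T ER-beta-UAS cells stimulated with E2 (1nM final), 16 hr at 37C. LiveBLAzer B/G FRET substrate, 2 hours room temperature, fluorescence read-out.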

[4] = qHTS assay to identify small molecule agonists of the androgen receptor (AR) signaling pathway in the presence of an antagonist - cell viability counter screen (AID 1259379; active means well fitted curve in the direction sought with a large enough effect in the repeat runs; an effect the other way counts as inactive or inconclusive;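 further: MDA-kb2 human breast cancer cells carrying an MMTV luciferase reporter; series mostly up to about 92 µM; nearly all actives have a fitted effect of over 25% in size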)
Method in brief: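 Counter screen for cell viability run in parallel with the AR agonist-mode luciferase assay. MDA-kb2 cells were co-treated with nilutamide (3.0uM final) and compounds, then incubated 16 hr at 37C, and CellTiter-Fluor fluorescence was measured.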

[5] = qHTS assay to identify small molecule agonists of the estrogen receptor beta (ER-beta) signaling pathway - cell viability counter screen (AID 1259380; active means well fitted curve in the direction sought with a large enough effect in the repeat runs; an effect the other way counts as inactive or inconclusive; further: nearly all actives have a fitted effect of over 30% in size; further: potency means the concentration at half of the fitted maximal effect)
Method in brief: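 In this qHTS counter screen, HEK293T cells carrying an ER-beta/UAS beta-lactamase reporter, grown in 2% charcoal-stripped FBS, received compound for 16 hr; ATP-based CellTiter-Glo luminescence was then read after 30 min at room temperature.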

[6] = qHTS assay to identify small molecule antagonists of the estrogen receptor beta (ER-beta) signaling pathway - cell viability counter screen (AID 1259382; active means well fitted curve in the direction sought with a large enough effect in the repeat runs; an effect the other way counts as inactive or inconclusive;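 further: HEK293T cells carrying ER-beta-UAS-bla reporter stimulated with estradiol; series mostly up to about 92 µM; nearly all actives have a fitted effect of over 55% in size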)
Method in brief: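 HEK293T ER-beta-UAS-bla, 2% charcoal-stripped FBS; compounds + 1nM E2 16 hr 37C; CellTiter-Glo luminescence, 30 min RT.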

[7] = molecular target: Androgen receptor (Homo sapiens) (UniProt P10275); assay: qHTS assay to identify small molecule agonists of the androgen receptor (AR) signaling pathway in the presence of an antagonist (AID 1259381); further: nearly all actives have a fitted effect of over 15% in size; further: potency means the concentration at half of the fitted maximal effect
Method in brief: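 AR antagonist background: nilutamide 3.0uM final. Cell line: MDA-kb2, MMTV-driven luciferase, responsive to both AR and GR. Exposure 16hr, 37C, no CO2; ONE-Glo luminescence.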

[8] = molecular target: Thyrotropin receptor (Homo sapiens) (UniProt P16473); assay: qHTS assay to identify small molecule antagonists of the thyroid stimulating hormone receptor (TSHR) signaling pathway (AID 1259385); further: nearly all actives have a fitted effect of over 20% in size
Method in brief: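 Antagonist mode: compound-treated TSHR-expressing HEK293 cells were stimulated with 1.5 ng/mL TSH (final) in presence of Ro20-1724 for 30 min at RT. HTRF cAMP detection after 1 h; each compound tested at 15 concentrations, triplicate.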

[9] = molecular target: Estrogen receptor (Homo sapiens) (UniProt P03372); assay: qHTS assay to identify small molecule agonists of the estrogen receptor alpha (ER-alpha) signaling pathway in the presence of an antagonist (AID 1259383); further: nearly all actives have a fitted effect of over 15% in size; further: potency means the concentration at half of the fitted maximal effect; on activation: top concentration of the series differs between compounds
Method in brief: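 ER-alpha agonism measured under antagonist challenge: 10.0nM ICI-182,780 (final) plus compound, 15 concentrations, 22hr, VM7Luc4E2 ERE-luciferase cells. Read by luminescence.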

[10] = qHTS assay to identify small molecule agonists or antagonists of the thyroid stimulating hormone receptor (TSHR) signaling pathway - wild type cell line counter screen (AID 1259384)
Method in brief: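 Counter screen in untransfected Hek293: compounds (15-point titration, triplicate) plus phosphodiesterase inhibitor Ro20-1724 added after 18 h plating; 30 min RT. Intracellular cAMP via competitive d2/cryptate immunoassay, 1 h incubation.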

Measured: Potency

Sequence of Androgen receptor (Homo sapiens) (P10275 whole entry, looked up): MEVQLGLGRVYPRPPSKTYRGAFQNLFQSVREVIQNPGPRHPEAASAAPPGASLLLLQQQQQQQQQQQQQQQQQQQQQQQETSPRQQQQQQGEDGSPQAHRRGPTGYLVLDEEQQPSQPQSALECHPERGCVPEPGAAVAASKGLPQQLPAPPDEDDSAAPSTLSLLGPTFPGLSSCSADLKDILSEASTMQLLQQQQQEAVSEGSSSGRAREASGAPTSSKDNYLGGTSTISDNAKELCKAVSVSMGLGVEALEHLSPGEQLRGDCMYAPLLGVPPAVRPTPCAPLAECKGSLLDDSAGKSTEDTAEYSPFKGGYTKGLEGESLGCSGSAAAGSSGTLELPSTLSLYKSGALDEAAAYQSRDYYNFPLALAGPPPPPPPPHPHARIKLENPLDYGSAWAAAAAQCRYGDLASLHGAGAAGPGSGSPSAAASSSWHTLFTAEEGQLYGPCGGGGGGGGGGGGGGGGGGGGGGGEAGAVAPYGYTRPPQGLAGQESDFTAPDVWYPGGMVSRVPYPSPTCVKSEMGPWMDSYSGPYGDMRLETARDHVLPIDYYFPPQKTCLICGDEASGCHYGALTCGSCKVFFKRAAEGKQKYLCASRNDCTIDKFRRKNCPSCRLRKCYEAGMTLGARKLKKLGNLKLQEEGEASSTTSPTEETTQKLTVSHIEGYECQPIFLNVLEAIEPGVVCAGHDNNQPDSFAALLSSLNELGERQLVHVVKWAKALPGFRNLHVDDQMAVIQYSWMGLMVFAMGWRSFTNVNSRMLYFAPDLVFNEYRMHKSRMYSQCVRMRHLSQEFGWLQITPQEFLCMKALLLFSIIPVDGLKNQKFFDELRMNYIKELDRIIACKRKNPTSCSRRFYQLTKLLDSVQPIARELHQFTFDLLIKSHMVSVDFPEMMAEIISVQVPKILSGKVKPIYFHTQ
Sequence of Estrogen receptor beta (Homo sapiens) (Q92731 whole entry, looked up): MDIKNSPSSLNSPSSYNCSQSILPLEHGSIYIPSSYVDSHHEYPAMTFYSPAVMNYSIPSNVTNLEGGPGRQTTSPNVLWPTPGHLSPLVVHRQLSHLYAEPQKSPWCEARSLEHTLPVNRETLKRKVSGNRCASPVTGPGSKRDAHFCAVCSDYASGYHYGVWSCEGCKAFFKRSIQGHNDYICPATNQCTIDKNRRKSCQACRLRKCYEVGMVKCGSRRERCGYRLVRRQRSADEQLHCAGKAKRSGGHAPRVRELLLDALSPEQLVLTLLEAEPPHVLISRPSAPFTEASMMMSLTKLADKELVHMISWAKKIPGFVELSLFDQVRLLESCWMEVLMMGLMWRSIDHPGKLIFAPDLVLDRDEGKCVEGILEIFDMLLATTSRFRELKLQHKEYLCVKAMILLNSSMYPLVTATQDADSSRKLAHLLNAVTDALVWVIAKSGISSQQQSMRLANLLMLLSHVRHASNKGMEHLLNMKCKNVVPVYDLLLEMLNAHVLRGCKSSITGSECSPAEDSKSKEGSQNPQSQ
Sequence of Thyrotropin receptor (Homo sapiens) (P16473 whole entry, looked up): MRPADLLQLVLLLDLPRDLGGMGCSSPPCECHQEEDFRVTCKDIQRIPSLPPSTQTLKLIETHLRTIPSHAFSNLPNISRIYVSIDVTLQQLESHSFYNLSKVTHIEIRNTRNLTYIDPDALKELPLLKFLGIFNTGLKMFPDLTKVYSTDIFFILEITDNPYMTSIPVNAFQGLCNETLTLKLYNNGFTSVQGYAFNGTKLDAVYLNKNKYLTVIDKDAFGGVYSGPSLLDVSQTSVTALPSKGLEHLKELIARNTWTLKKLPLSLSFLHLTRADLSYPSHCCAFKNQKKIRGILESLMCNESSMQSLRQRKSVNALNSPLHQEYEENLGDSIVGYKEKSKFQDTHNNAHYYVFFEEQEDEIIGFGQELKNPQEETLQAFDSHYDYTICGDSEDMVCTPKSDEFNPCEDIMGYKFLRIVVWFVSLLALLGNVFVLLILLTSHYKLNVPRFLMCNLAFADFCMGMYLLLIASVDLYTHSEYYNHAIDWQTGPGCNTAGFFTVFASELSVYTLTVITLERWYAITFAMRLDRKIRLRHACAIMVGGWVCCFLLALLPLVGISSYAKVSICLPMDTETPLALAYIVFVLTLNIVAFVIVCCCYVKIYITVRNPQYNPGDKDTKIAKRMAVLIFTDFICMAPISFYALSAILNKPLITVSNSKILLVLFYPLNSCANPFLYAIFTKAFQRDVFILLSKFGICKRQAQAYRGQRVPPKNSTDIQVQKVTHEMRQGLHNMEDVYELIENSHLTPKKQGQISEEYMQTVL
Sequence of Estrogen receptor (Homo sapiens) (P03372 whole entry, looked up): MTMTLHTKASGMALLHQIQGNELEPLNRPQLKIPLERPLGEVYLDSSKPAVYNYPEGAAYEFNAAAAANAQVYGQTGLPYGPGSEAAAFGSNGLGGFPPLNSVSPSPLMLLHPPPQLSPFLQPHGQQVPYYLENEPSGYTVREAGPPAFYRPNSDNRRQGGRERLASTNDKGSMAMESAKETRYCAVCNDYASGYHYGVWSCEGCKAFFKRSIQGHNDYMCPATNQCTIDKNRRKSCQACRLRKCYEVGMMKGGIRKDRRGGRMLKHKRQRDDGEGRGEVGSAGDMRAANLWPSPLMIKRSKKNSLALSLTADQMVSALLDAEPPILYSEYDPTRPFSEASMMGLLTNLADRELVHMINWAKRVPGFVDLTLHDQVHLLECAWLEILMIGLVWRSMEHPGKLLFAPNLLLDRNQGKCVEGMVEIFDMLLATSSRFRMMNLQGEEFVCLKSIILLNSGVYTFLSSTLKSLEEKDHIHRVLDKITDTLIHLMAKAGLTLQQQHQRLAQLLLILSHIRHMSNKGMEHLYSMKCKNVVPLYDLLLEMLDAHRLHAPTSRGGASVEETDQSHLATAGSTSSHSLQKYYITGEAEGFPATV

CC(C)(C#N)c1cc(Cn2cncn2)cc(C(C)(C)C#N)c1
inactive: [1] | [2] | [3] | [4] | [5] | [6]

COc1ccccc1OCC(O)CO (stereo not given)
not listed: [9] | [10]
inactive: all other assays above

CSc1ccc(Cl)cc1
inactive: all assays above

CC(=O)OCc1ccco1
1.53 µM (active) and inactive: [1]
not listed: [7]
inactive: all other assays above

CC(=O)OCc1ccccc1
139 nM (active) and inactive: [9]
inactive: all other assays above

CCO[Si](CCC#N)(OCC)OCC
not listed: [7] | [8] | [10]
inactive: all other assays above

CC(C)OP(=O)(CP(=O)(OC(C)C)OC(C)C)OC(C)C
inactive and 1.19 µM (active): [1]
not listed: [7] | [8] | [10]
inactive: all other assays above

C[C@]12CCC(=O)C=C1CC[C@@H]1[C@@H]2[C@@H](O)C[C@@]2(C)[C@H]1CC[C@]2(O)C(=O)CO
active: [7] 246 nM and 150 nM
not listed: [9] | [10]
inactive: all other assays above

NCCNCCN
inactive: [1] | [2] | [3] | [4] | [5] | [6]

CCCCCCCCCCCCCCCCO
not listed: [7]
inactive: all other assays above

CCNc1ccccc1
not listed: [9]
inactive: all other assays above

CCCCCCCCCCCCCCCC(=O)OC(C)C
inactive: [1] | [2] | [3] | [4] | [5] | [6]

CNC(=S)N(C)C
not listed: [7] | [8] | [10]
inactive: all other assays above

O=[N+]([O-])c1ccc2nc[nH]c2c1
not listed: [7]
inactive: all other assays above

CCNC(=S)NCC
not listed: [7] | [10]
inactive: all other assays above

CC(C)CC(=O)CC(C)CC(C)C (stereo not given)
not listed: [9]
inactive: all other assays above

OCc1ccccc1
inactive: all assays above

CC(CCO)CC(C)(C)C (stereo not given)
inactive: all assays above

O=C(O)Cn1c(=O)n(Cc2ccc(Br)cc2F)c(=O)c2ccc(Cl)cc21
inactive: all assays above

CC(CCl)OP(=O)(OC(C)CCl)OC(C)CCl (stereo not given)
not listed: [7]
inactive: all other assays above

CC(=O)CC(C)(C)O
not listed: [10]
inactive: all other assays above

CN/C(=C\[N+](=O)[O-])NCCSCc1csc(CN(C)C)n1
not listed: [9]
inactive: all other assays above

CCOC(=O)n1ccn(C)c1=S
not listed: [7]
inactive: all other assays above

CC(=O)OC1CC(C)OC(C)O1 (stereo not given)
inactive: [1] | [2] | [3] | [4] | [5] | [6]

C[Si]1(C)O[Si](C)(C)O[Si](C)(C)O[Si](C)(C)O1
not listed: [7]
inactive: all other assays above

CC(=O)Oc1ccc(C)cc1
not listed: [8] | [10]
inactive: all other assays above

CC(C)CC(C)O (stereo not given)
not listed: [7]
inactive: all other assays above

CC(C)(C)c1cc(Cc2cc(C(C)(C)C)c(O)c(C(C)(C)C)c2)cc(C(C)(C)C)c1O
not listed: [7]
inactive: all other assays above

O=C(O)c1ccc(S(=O)(=O)N(Cl)Cl)cc1
not listed: [7]
inactive: all other assays above

O=c1[nH]cnc2[nH]ncc12
22.2 µM (active) and inactive: [3]
not listed: [7] | [8] | [10]
inactive: all other assays above

COc1ccc([N+](=O)[O-])cc1N
not listed: [7] | [8] | [10]
inactive: all other assays above

Cc1ccc([N+](=O)[O-])cc1S(=O)(=O)O
not listed: [10]
inactive: all other assays above

COc1ccc(N)c(C)c1
not listed: [7]
inactive: all other assays above

CCCCCC(=O)O
not listed: [10]
inactive: all other assays above

Cc1ccc(C(C)C)c(O)c1
not listed: [7] | [8] | [10]
inactive: all other assays above

NCCN1CCNCC1
not listed: [7]
inactive: all other assays above

CN(C)c1ccc(O)c2c1C[C@H]1C[C@H]3[C@H](N(C)C)C(=O)C(C(N)=O)=C(O)[C@@]3(O)C(=O)C1=C2O
inactive and 2.66 µM (active): [9]
86.3 µM (active) and inactive: [5]
not listed: [7]
inactive: all other assays above

Brc1ccc(Br)c(Br)c1
not listed: [2] | [7]
inactive: all other assays above

CCCCCCCO
not listed: [7] | [10]
inactive: all other assays above

c1ccc2c(c1)Cc1ccccc1-2
not listed: [7] | [10]
inactive: all other assays above

C=CC[N+](C)(C)CC=C
not listed: [7] | [9]
inactive: all other assays above

COc1ccc(CCC(C)=O)cc1
not listed: [7] | [9]
inactive: all other assays above

O=C(O)/C=C/C(=O)O
not listed: [7] | [9]
inactive: all other assays above

Clc1ccccn1
not listed: [7] | [9] | [10]
inactive: all other assays above

CCCCCCCCCCO
not listed: [3] | [7]
inactive: all other assays above

C=CCCCCCCCCC(=O)O
not listed: [3] | [7] | [9]
inactive: all other assays above

c1ccc(Oc2ccccc2)cc1
not listed: [7] | [9]
inactive: all other assays above

C=CC(C)CCCC(C)(C)O (stereo not given)
54.4 µM (active) and inactive: [2]
not listed: [7] | [10]
inactive: all other assays above

CN(C)c1ccc(Cc2ccc(N(C)C)cc2)cc1
not listed: [7] | [9]
inactive: all other assays above

CN1C(=O)CC[C@H]1c1cccnc1
not listed: [7] | [9]
inactive: all other assays above

CC1(C)OC[C@@H]2O[C@@]3(C(=O)O)OC(C)(C)O[C@H]3[C@@H]2O1
not listed: [7] | [9]
inactive: all other assays above

Reference: PubChem BioAssay (Tox21)
